For some of these results: Measured potencies and affinities stand elsewhere.
How the values were obtained:
Design in all cases: scale not given: direction of the effect not stated beside the values
[1] = target: Protein translocase subunit SecA (Escherichia coli (strain K12)) (UniProt P10408); test: Assay to Identify E. coli SecA ATPase Inhibitors; format: functional; settings: 30 µM
[2] = target: T1, Ubiquitin-activating enzyme e1, putative (Leishmania donovani (strain BPK282A1)) (UniProt E9BSI1); test: Leishmania donovani Ubiquitin Activating Enzyme (LdE1); format: functional; settings: 30 µM
T1 sequence (whole entry): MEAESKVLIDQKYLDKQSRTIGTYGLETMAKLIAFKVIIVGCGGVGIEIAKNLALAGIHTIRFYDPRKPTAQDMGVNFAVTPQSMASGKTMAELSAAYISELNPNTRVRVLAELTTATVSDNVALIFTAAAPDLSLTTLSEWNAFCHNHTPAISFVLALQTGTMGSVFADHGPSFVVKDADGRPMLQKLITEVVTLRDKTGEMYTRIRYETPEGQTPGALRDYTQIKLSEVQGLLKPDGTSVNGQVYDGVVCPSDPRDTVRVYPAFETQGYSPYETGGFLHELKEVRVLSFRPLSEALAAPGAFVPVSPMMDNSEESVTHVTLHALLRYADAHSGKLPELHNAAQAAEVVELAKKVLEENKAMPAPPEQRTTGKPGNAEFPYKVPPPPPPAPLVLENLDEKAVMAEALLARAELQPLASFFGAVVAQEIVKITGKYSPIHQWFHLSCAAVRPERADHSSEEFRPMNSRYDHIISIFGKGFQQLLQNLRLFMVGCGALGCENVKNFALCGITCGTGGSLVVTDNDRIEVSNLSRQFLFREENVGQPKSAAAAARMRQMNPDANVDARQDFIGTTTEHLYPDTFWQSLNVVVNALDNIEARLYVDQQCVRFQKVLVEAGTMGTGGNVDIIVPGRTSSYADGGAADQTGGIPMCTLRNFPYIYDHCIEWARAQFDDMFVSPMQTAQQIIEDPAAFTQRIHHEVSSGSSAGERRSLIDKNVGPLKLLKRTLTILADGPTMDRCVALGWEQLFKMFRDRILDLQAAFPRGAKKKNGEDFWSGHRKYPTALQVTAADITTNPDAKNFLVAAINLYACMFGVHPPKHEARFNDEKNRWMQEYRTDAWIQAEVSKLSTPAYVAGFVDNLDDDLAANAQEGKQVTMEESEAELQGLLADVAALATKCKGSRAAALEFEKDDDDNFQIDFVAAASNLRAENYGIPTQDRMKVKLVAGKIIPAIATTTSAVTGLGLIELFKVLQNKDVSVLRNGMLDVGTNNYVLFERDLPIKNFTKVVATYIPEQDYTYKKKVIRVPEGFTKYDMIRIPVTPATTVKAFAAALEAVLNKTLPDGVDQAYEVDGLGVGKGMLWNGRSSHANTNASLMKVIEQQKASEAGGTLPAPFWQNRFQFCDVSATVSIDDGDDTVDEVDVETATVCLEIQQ

[3] = target: AMP-activated protein kinase, AMPK (Homo sapiens) (UniProt P54646+O43741+P54619+Q9UGJ0+Q9Y478+Q13131+Q9UGI9); test: AMP-dependent Kinase enzyme assay. An in vitro enzyme assay that detects ADP turnover that is directly proportional to AMPK activity. This uses naive AMPK that is activated during the assay with MK-8722; format: functional; settings: 30 µM
[4] = target: Sialic acid-binding Ig-like lectin 9 (Homo sapiens) (UniProt Q9Y336); test: Hs-Siglec9 ALPHAscreen SOP 20170721; settings: 10 µM
Chain of Sialic acid-binding Ig-like lectin 9 (Homo sapiens) (Q9Y336 whole entry): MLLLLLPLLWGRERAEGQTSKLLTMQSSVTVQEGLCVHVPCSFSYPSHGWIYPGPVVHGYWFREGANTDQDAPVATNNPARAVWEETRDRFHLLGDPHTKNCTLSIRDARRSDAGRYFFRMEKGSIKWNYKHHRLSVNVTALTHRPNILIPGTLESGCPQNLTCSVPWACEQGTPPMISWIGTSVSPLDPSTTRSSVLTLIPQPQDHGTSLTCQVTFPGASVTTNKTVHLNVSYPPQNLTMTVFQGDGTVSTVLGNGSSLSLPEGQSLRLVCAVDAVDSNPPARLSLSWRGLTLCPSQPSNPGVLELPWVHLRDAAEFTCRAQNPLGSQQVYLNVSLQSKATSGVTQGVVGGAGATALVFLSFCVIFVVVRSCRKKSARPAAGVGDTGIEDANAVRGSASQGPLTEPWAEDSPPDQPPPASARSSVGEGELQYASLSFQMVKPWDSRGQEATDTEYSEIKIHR

Trypanosoma cruzi = test: Trypanosoma cruzi phosphomannomutase and mannose-1-phosphate guanylyltransferase assay; format: functional; settings: 10 µM
[5] = target: T2, Arginase-2, mitochondrial (Homo sapiens) (UniProt P78540); test: in vitro enzyme assay to detect the production of urea directly proportional to the activity of Arginase II; format: functional; settings: 33.3 µM; note: in the data most compounds retested in dose-response had high values
T2 sequence (whole entry): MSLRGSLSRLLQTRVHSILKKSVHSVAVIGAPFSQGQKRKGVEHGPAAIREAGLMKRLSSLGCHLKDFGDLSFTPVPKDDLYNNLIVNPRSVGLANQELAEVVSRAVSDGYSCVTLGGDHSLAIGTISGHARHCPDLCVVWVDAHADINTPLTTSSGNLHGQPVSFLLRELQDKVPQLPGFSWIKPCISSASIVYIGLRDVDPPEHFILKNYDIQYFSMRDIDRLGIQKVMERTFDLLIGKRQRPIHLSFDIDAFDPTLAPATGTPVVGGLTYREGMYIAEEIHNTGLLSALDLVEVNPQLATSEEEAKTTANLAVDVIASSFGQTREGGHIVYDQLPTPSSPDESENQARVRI

[6] = target: T3, Proteasome subunit beta (Trypanosoma cruzi) (UniProt O96673); test: Trypanosoma cruzi proteasome chymotrypsin-like activity (TcProtChymo) assay.; note: in the data most compounds retested in dose-response had high values; format: functional; settings: 9.37 µM
T3 sequence (whole entry): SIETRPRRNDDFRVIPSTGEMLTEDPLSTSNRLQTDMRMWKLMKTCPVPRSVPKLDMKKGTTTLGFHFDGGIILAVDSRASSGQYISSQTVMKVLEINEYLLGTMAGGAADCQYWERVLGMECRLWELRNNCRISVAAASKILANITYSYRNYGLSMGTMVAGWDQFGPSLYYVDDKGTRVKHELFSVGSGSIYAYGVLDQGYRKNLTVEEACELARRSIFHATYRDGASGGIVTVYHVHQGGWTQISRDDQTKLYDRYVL

Homo sapiens = species on record: Homo sapiens; test: To identify inhibition of the IFN signalling (Jak-Stat) pathway via expression of an eGFP reporter gene under the control of an IFN-stimulated response element (ISRE) containing MxA promoter.; format: functional; settings: 30 µM
[7] = target: T4, Tyrosyl-tRNA synthetase, putative (Trypanosoma cruzi (strain CL Brener)) (UniProt Q4DSP6); test: Trypanosoma cruzi tyrosyl tRNA synthetase (TcYRS) _High Tyrosine SOP; format: functional; settings: 30 µM; note: in the data most compounds retested in dose-response had high values
T4 sequence (whole entry): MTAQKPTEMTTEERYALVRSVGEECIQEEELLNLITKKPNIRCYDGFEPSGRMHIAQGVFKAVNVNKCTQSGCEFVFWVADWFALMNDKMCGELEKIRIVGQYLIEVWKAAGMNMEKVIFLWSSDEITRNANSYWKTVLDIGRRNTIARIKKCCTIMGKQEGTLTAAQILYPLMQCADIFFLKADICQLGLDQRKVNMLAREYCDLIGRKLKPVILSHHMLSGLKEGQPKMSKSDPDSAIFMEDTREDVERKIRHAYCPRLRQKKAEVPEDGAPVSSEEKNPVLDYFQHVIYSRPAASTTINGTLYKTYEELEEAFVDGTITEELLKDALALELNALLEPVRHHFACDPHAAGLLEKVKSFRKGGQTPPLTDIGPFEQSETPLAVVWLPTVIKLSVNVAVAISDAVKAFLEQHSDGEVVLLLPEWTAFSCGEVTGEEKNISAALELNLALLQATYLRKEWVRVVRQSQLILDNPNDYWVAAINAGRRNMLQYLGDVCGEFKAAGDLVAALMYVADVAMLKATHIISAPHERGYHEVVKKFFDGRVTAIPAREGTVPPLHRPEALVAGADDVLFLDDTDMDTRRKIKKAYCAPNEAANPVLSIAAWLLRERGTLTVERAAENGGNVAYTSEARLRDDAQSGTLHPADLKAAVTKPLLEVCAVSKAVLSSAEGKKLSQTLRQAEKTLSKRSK

[8] = target: T4, Tyrosyl-tRNA synthetase, putative (Trypanosoma cruzi (strain CL Brener)); test: Trypanosoma cruzi tyrosyl tRNA synthetase (TcYRS) SOP; format: functional; settings: 30 µM
[9] = target: Chromo domain-containing protein 1 (Saccharomyces cerevisiae (strain ATCC 204508 / S288c) (Baker's yeast)) (UniProt P32657); test: ScCHD-1 Enzyme Inhibition Assay; format: functional; settings: 30 µM; note: in the data most compounds retested in dose-response had high values
Chain of Chromo domain-containing protein 1 (Saccharomyces cerevisiae (strain ATCC 204508 / S288c) (Baker's yeast)) (P32657 whole entry, the tested form may be a part): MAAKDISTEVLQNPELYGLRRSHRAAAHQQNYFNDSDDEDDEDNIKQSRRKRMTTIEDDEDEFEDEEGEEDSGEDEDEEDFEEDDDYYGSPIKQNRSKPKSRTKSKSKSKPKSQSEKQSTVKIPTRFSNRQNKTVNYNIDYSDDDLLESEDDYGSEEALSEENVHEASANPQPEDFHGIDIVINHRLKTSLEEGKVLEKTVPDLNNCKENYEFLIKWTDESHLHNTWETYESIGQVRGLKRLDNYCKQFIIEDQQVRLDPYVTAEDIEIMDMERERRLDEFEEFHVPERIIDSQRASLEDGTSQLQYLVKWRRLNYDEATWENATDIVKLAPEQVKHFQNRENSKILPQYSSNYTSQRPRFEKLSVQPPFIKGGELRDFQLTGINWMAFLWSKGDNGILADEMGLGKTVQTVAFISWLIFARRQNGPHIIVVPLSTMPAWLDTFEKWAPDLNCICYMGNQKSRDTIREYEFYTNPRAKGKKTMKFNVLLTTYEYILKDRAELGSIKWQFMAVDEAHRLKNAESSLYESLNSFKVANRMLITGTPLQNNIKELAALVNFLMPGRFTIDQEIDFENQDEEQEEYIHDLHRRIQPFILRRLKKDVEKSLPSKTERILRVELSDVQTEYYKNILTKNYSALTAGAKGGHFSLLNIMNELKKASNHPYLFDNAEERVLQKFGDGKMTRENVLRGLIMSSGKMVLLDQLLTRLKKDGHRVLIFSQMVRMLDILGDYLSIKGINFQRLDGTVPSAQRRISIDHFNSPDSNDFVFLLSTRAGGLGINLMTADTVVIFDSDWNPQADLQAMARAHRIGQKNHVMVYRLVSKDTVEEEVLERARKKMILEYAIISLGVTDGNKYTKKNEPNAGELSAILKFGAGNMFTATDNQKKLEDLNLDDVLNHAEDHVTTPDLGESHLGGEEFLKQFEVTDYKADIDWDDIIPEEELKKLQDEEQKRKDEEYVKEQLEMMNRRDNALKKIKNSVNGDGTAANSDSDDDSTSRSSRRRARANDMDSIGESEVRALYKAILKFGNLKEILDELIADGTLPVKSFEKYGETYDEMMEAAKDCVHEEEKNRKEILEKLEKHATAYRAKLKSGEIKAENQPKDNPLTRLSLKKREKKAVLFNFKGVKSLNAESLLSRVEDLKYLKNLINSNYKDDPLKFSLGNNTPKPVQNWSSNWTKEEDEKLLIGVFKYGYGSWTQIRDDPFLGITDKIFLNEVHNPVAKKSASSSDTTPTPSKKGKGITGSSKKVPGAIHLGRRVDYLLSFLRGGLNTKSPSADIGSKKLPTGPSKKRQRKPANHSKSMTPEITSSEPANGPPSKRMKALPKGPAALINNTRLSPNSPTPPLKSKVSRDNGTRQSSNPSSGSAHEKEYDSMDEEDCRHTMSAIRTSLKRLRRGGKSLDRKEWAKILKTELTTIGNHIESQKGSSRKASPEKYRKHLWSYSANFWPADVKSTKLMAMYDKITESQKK

Chain of Protein translocase subunit SecA (Escherichia coli (strain K12)) (P10408 whole entry): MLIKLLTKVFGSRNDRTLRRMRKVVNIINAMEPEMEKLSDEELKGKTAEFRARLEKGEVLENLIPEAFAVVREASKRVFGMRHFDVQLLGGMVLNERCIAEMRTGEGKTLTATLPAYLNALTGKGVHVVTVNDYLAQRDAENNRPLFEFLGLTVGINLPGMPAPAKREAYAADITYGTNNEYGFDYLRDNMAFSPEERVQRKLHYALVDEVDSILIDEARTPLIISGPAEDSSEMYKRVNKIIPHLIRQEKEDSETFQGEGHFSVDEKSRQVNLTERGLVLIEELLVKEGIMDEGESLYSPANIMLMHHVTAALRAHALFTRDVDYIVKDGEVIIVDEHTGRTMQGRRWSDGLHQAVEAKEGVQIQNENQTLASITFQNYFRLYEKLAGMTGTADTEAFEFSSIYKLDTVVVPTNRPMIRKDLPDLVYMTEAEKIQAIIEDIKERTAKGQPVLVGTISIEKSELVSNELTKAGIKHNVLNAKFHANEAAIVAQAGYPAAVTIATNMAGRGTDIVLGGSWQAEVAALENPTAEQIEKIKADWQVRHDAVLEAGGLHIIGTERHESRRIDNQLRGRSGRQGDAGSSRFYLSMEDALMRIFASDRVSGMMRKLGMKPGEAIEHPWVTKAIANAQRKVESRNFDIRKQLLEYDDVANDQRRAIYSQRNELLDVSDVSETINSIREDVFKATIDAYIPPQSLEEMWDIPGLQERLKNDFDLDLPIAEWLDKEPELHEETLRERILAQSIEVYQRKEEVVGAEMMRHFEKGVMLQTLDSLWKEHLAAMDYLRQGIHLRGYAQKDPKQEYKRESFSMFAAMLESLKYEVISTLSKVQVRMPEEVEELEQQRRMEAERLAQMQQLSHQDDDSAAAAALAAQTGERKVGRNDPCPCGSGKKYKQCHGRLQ

Structure (SMILES)	Percent Effect [1]	Percent Effect [2]	Percent Effect [3]	Percent Effect [4]	Percent Effect (Trypanosoma cruzi)	Percent Effect [5]	Percent Effect [6]	Percent Effect (Homo sapiens)	Percent Effect [7]	Percent Effect [8]	Percent Effect [9]
COc1cccc(CN2CCCCCC2c2cccc(C)c2)c1O (stereo not given)	-3.46%	-2.6%	18.9%	-5.45%	-3.25%	-3.23%	24%	21.6%	-5.29%	-3.85%	-9.17%
COc1c(C)cnc(CN2CCOC(Cn3nc(C)nc3C)C2)c1C (stereo not given)	-3.44%	7.59%	-1.91%	11%	1.6%	4.94%	-8.11%	-11.7%	2.46%	-8.86%	0.784%
CCc1nc(C2CCCN2CC(=O)Nc2sc(C)c(C)c2C)no1 (stereo not given)	-2.85%	-5.2%	3.9%	11.2%	1.69%	-1.42%	-8.11%	11.2%	13.6%	14.6%	-1.21%
C=C(Cl)CN1CCC(C(=O)c2cc(F)ccc2F)CC1	-2.54%	-13.2%	5.79%	-1.3%	4.32%	-0.766%	-1.67%	5.08%	0.49%	4.88%	6.62%
Cc1cc(NC(=O)CN2CCc3nn(C)c(=O)cc3C2)on1	-3.81%	6.94%	-63.3%	-0.594%	-1.46%	7.06%	13.9%	0.181%	-6.32%	-5.13%	-4.24%
COCC(=O)N1CCCC1c1cc(Nc2nnc(C)s2)nc(C)n1 (stereo not given)	-7.56%	0%	-6.16%	10.2%	7.09%	-3.96%	-2.38%	8.53%	4.25%	8.97%	-5.17%
CNC(=O)CS(=O)(=O)C1CCN(S(=O)(=O)C2CC2)CC1	-3.71%	0%	-0.0113%	-2.43%	0.979%	1.36%	4.79%	3.03%	3.23%	5%	-0.451%
CC(CNCc1ccncc1)Oc1ccccn1 (stereo not given)	-0.77%	9.33%	-1.66%	5.01%	0%	-15.3%	13.9%	2.27%	4.23%	7.69%	-10.8%
COc1cccc(CN2CCC(c3nccn3C(C)C)CC2)c1	-3.84%	15.6%	0.593%	14.9%	4.23%	-5.52%	11.5%	-3.74%	7.53%	21%	-7.09%
CCO[C@@H]1CO[C@@]2(CCCN(Cc3scnc3C)C2)C1	-2.88%	0%	-3.01%	9.05%	7.14%	-5.19%	9.85%	3.99%	-4.17%	3.7%	-0.793%
Cc1noc(C)c1C(=O)N1CCCC1c1c(C)nn(C)c1Cl (stereo not given)	-4.44%	7.59%	-2.1%	8.04%	5.38%	-4.56%	-1.72%	4.02%	2.46%	8.86%	-0.777%
O=C1[C@H]2CN(CC3CC3)C[C@H]2CN1Cc1cccc(F)c1	1.22%	-56.8%	4.89%	3.99%	-0.0978%	-0.955%	12.7%	-14.7%	2.16%	2.56%	9.93%
Cc1ccc(N2CCCC(NCc3ccncc3)C2)nn1 (stereo not given)	-2.1%	11.4%	-4.43%	-7.21%	0.718%	-3.23%	26.8%	-2.46%	0%	2.53%	-31.9%
CC(C)(C)CC(=O)N1CC[C@@H]2[C@H](CC1)N(S(C)(=O)=O)CCS2(=O)=O	-2.22%	16.2%	-9.04%	3.69%	5.27%	15%	9.89%	8.9%	8.91%	20.7%	-8.05%
Cc1cc(C)n(C2CN(CC(O)c3ccc4c(c3)OCO4)C2)n1 (stereo not given)	-2.6%	-13%	0.139%	7.69%	3.37%	-2.85%	4.56%	26.7%	15.5%	12.2%	-2.01%
COCC(=O)N1CCC(c2nc3ccc(-c4ccccc4)cn3n2)CC1	1.49%	-153%	4.81%	3.2%	-1.19%	4.79%	13.4%	15.6%	0%	3.7%	-1.08%
Cc1cn2c(n1)CCC(NC(=O)c1ccc(CS(C)(=O)=O)o1)C2 (stereo not given)	-2.09%	7.89%	0.931%	9.84%	4.13%	0.766%	9.52%	3.27%	3.43%	9.76%	-9.57%
CC(C)(C)c1nnc(CN2CCCC(c3cc(C(N)=O)[nH]n3)C2)o1 (stereo not given)	-6.11%	10.8%	-2.58%	-2.88%	-7.08%	-10%	3.78%	9%	-2.46%	-1.24%	-5.5%
CC(=O)N1CCN(c2cc(C3CN(C)CCO3)nc(C)n2)CC1 (stereo not given)	-3.82%	12.2%	9.39%	0.199%	-3.36%	-1.16%	14.8%	12.3%	5.38%	14.3%	-1.64%
CCOCCCNC(=O)c1cc(C(C)C)nc(N2CCCCCC2)n1	0.305%	-12%	4.38%	-7.72%	-5.5%	-16%	16.3%	17%	10.6%	12.8%	-11.2%

— ChEMBL document CHEMBL3988442, “University of Dundee, Small-Polar-MMV Screening Library” (2021)
